# Laboratory results as given in PubChem BioAssay (EPA / NIEHS).
# “And” between values parts separate entries of the source, which are not always exact repeats. Identical values can stand only once. Inconclusive results are not listed. The source made the active and inactive calls. Rule for the calls, unless noted: active = hit-call score of the fitted dose curve at least 0.9, where 1 is the maximum; inconclusive = response in the unintended direction; inactive = score below 0.9.
# Legend:
# [1] = target: Cellular tumor antigen p53 (Homo sapiens) (UniProt P04637); experiment: TOX21_p53_BLA_p2_ratio: Tox21 HCT-116 p53 Agonism Beta-lactamase Assay, Ratio, Phase 2 (AID 2283592)
# Outline: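 Gain-of-signal p53 agonism was scored from the beta-lactamase FRET ratio (460/530 nm, 405 nm excitation) in HCT116 cells treated 16 h at 37C, 5% CO2, with DMSO serving as negative control and baseline.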
# [2] = TOX21_p53_BLA_p3_viability: Viability Assessment in the Tox21 HCT-116 p53 Agonism Beta-lactamase Assay, Phase 3 (AID 2283593);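 note: cells exposed to compound for 16 h before reading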
# Outline: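 HCT116 cells, 4000/well, dosed 5 h after plating by pin transfer (217-fold dilution from DMSO stock) and incubated 16 h at 37C, 5% CO2. Viability read as ATP luminescence with CellTiter-Glo after 30 min at room temperature.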
# [3] = target: Cellular tumor antigen p53 (Homo sapiens) (UniProt P04637); experiment: TOX21_p53_BLA_p3_ratio: Tox21 HCT-116 p53 Agonism Beta-lactamase Assay, Ratio, Phase 3 (AID 2283596)
# Outline: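 HCT116 p53-bla cells (4000/well) given compound in DMSO (217-fold dilution) after 5 h, incubated 16 h at 37C. CCF4-AM substrate 2 h at room temperature; 460/530 nm emission ratio, gain fitted against DMSO.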
# [4] = TOX21_p53_BLA_p4_viability: Viability Assessment in the Tox21 HCT-116 p53 Agonism Beta-lactamase Assay, Phase 4 (AID 2283597);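 note: hits lower the luminescence signal meaning cytotoxicity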
# Outline: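 Following a 16 h exposure at 37C, the treated HCT116 wells were first read for the FRET ratio. They were then lysed with CellTiter-Glo, and ATP luminescence was recorded after 30 min at room temperature.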
# [5] = target: Cellular tumor antigen p53 (Homo sapiens) (UniProt P04637); experiment: TOX21_p53_BLA_p5_ratio: Tox21 HCT-116 p53 Agonism Beta-lactamase Assay, Ratio, Phase 5 (AID 2283599)
# Outline: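 HCT-116 p53-bla cells (4000/well) plated 5 h, dosed with compound (217-fold DMSO dilution) for 16 h at 37 C; CCF4-AM substrate 2 h at room temperature. Activity is the 460/530 nm emission ratio (405 nm excitation), fitted in gain-of-signal direction versus DMSO.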
# [6] = TOX21_p53_BLA_p5_viability: Viability Assessment in the Tox21 HCT-116 p53 Agonism Beta-lactamase Assay, Phase 5 (AID 2283600)
# Outline: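 After the 460/530 nm beta-lactamase measurement, the wells received an ATP-detection luciferase reagent; signal was read 30 min later at RT. Compound treatment lasted 16 h on cells pre-incubated 5 h post-seeding.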
# [7] = target: Cellular tumor antigen p53 (Homo sapiens) (UniProt P04637); experiment: TOX21_p53_BLA_p4_ratio: Tox21 HCT-116 p53 Agonism Beta-lactamase Assay, Ratio, Phase 4 (AID 2283601)
# Outline: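 HCT-116 p53 beta-lactamase reporter cells (4000/well) preincubated 5 h, then compound (217-fold dilution of DMSO stock) for 16 h at 37C. CCF4-AM substrate added 2 h at room temperature; 460/530 nm emission ratio fitted upward versus DMSO.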
# PGR (gene 5241) [8] = target: PGR (gene 5241) (UniProt P06401); experiment: TOX21_PR_BLA_Followup_Agonist_ratio: Tox21 HEK293 Progesterone Receptor (PR) Agonism Beta-lactamase Follow-Up Assay, Ratio (AID 2283933)
# Outline: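 PR-UAS-bla HEK293T cells (GAL4-UAS beta-lactamase reporter) in medium with 2% charcoal-stripped FBS received compounds after 6 hr at 37C, then incubated 16 hr. LiveBLAzer FRET substrate added, 2 hr room temperature; cleaved/uncleaved (ch2/ch1) ratio fitted upward versus DMSO.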
# PGR (gene 5241) [9] = target: PGR (gene 5241) (UniProt P06401); experiment: TOX21_PR_BLA_Followup_Antagonist_ratio: Tox21 HEK293 Progesterone Receptor (PR) Antagonism Beta-lactamase Follow-Up Assay, Ratio (AID 2283934)
# Outline: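 PR-UAS-bla HEK293T cells in medium with 2% charcoal-stripped FBS were treated with compounds plus 1 nM (final) promegestone (R5020) for 16 hr at 37C. LiveBLAzer B/G FRET substrate was then added for 2 h at room temperature; signal is cleaved/uncleaved substrate ratio versus DMSO.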
# PGR (gene 5241) [10] = target: PGR (gene 5241) (UniProt P06401); experiment: TOX21_PR_LUC_Followup_Agonist: Tox21 HEK293 Progesterone Receptor (PR) Agonism Luciferase Follow-Up Assay (AID 2283937; active = hit-call score of the fitted dose curve at least 0.9, where 1 is the maximum; inactive = score below 0.9)
# Outline: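 HEK293-PR-A-luc cells, pre-cultured 5 days in medium with 10% charcoal-stripped FBS, were seeded at 3,000 cells/well, rested 5 h at 37C, then exposed to compounds 16 h at 37C; luciferase read by ONE-Glo luminescence after 30 min.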
# [11] = TOX21_PR_LUC_Followup_Agonist_viability: Viability Assessment in the Tox21 HEK293 Progesterone Receptor (PR) Agonism Luciferase Follow-Up Assay (AID 2283941);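 note: loss of signal means cytotoxicity so actives lower viability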
# Outline: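 HEK293-PR-A-luc cells, pre-cultured 5 days in 10% charcoal-stripped FBS, were seeded at 3,000 cells/well, rested 5 h at 37C, then given compound in DMSO for 16 h at 37C. Cellular ATP was read by CellTiter-Glo luminescence; signal loss indicates cytotoxicity.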
# [12] = target: Thyroid hormone receptor alpha (Rattus norvegicus) + Thyroid hormone receptor beta (Rattus norvegicus) (UniProt P18113+P63059); experiment: TOX21_TR_LUC_GH3_Antagonist_Followup: Tox21 GH3 Thyroid Hormone Receptor Antagonism Luciferase Follow-Up Assay (AID 2283942)
# Outline: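 Antagonist mode: GH3 cells seeded 1,500/well, compounds at 15 concentrations (92 uM to 5nM final) plus T3 at 1.0 nM final, 24 h at 37C. Luciferase read with ONE-Glo after 30 min at room temperature.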
# THRB (gene 7068) [13] = target: THRB (gene 7068) (UniProt P10828); experiment: TOX21_TRB_BLA_Antagonist_Followup_ratio: Tox21 Thyroid Hormone Receptor beta Antagonism Beta-lactamase (BLA) Follow-Up Assay, Ratio (AID 2283958)
# Outline: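 GAL4-DBD/human TRβ-LBD fusion in GeneBLAzer UAS-bla HEK293T cells, 3,000 cells/well in phenol red-free DMEM with 2% charcoal-stripped FBS; compounds at 11 concentrations in triplicate, 18 h at 37C. CCF4-AM substrate 2 h, 460:530 nm ratio relative to DMSO.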
# THRB (gene 7068) [14] = target: THRB (gene 7068) (UniProt P10828); experiment: TOX21_TRB_COA_Antagonist_Followup_ratio: Tox21 Thyroid Hormone Receptor beta Antagonism through Coactivator Recruitment Follow-Up Assay, Ratio (AID 2283967)
# Outline: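 Cell-free TR-FRET: GST-TRb LBD (5.0 nM) with fluorescein-SRC-2 peptide (200 nM) and Tb anti-GST antibody (2 nM), 0.10% BSA. 520:495 nm emission ratio normalized to DMSO (0%) and T3 (100%).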
# [15] = target: Retinoic acid receptor RXR-alpha (Homo sapiens) (UniProt P19793); experiment: TOX21_TR_RXR_BLA_Antagonist_Followup_ratio: Tox21 Thyroid Hormone Receptor beta Retinoid X Receptor alpha (RXRa) Antagonism Beta-lactamase (BLA) Follow-Up Assay, Ratio (AID 2283972)
# Outline: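 After 5 h attachment at 37C, HEK293T RXRa-bla cells (2,500/well, 2% charcoal-stripped FBS, no phenol red) received compounds at 11 concentrations in triplicate for 16 h. Beta-lactamase read as 460:530 nm ratio after 2 h RT substrate loading.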
# [16] = TOX21_TR_RXR_BLA_Antagonist_Followup_viability: Viability Assessment in the Tox21 Thyroid Hormone Receptor beta Retinoid X Receptor alpha (RXRa) Antagonism Beta-lactamase (BLA) Follow-Up Assay (AID 2283979)
# Outline: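 RXRa-bla HEK293T cells (2,500/well, phenol red-free DMEM, 2% charcoal-stripped FBS) were attached 5 h, then exposed to compounds at 11 concentrations in triplicate for 16 h at 37C. Viability measured by CellTiter-Glo ATP luminescence, bidirectional fitting versus DMSO.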
# PGR (gene 5241), sequence (P06401 whole entry, looked up, the tested form may be a part): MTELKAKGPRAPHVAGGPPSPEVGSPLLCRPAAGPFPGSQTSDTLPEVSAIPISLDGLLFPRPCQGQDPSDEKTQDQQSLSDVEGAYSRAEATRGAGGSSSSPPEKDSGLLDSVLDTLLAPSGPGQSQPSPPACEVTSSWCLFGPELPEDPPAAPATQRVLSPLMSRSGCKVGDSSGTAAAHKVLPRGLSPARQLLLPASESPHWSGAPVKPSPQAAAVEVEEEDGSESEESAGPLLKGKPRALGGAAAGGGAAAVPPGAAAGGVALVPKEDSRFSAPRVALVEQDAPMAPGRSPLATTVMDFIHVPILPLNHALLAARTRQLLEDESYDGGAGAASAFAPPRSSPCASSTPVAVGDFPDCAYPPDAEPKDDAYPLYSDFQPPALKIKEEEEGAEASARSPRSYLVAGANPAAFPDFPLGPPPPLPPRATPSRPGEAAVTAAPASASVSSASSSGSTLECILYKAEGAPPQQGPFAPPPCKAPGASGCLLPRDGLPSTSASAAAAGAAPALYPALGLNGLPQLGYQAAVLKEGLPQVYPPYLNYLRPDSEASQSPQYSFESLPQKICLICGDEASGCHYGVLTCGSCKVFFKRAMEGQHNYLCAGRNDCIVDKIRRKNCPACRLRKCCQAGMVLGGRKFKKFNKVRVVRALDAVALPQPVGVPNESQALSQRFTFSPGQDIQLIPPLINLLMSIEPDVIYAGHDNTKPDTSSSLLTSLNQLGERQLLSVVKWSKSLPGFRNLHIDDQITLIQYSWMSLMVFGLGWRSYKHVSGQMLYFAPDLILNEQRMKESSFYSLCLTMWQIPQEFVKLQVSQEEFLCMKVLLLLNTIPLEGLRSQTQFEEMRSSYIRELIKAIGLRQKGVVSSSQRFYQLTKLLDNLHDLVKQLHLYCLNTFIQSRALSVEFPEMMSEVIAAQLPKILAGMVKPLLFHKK
# Cellular tumor antigen p53 (Homo sapiens), sequence (P04637 whole entry, looked up): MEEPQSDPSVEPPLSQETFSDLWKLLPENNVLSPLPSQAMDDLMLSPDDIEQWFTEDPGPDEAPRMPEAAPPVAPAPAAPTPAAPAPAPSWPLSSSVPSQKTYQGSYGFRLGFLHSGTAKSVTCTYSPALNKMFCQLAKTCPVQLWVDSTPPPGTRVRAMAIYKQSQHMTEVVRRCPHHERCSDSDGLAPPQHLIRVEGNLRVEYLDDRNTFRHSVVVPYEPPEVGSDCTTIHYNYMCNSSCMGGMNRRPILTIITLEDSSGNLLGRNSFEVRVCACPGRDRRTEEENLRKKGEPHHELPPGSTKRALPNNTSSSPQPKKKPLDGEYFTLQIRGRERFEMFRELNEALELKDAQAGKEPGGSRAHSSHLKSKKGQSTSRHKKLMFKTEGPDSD
# THRB (gene 7068), sequence (P10828 whole entry, looked up, the tested form may be a part): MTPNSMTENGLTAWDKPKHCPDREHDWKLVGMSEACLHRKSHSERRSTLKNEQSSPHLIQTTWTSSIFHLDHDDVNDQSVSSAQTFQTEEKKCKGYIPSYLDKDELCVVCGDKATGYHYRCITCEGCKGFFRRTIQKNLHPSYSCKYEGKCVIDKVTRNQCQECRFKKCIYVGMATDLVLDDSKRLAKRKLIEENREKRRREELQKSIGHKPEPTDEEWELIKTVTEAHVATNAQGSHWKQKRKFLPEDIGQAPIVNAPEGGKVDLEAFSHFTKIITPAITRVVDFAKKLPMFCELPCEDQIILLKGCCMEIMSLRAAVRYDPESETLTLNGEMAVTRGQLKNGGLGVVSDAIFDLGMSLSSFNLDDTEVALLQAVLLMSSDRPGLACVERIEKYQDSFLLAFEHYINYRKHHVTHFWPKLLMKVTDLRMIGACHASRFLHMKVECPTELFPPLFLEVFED
# Retinoic acid receptor RXR-alpha (Homo sapiens), sequence (P19793 whole entry, looked up): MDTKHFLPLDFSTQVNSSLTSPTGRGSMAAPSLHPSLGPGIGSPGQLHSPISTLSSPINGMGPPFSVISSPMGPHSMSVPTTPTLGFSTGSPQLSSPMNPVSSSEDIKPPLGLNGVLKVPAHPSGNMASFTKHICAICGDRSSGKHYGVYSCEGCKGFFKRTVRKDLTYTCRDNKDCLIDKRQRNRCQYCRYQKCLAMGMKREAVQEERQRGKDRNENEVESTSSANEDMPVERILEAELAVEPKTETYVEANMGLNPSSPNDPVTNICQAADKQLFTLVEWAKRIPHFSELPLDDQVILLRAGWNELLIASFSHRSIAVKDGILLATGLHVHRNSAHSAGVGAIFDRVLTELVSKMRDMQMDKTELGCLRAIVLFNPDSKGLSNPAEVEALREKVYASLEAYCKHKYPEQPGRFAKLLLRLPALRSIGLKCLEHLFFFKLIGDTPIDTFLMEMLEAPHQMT
compound,measurement,setting,value
CC[C@]1(O)CC[C@H]2[C@@H]3CCC4=CCCC[C@@H]4[C@H]3CC[C@@]21C,AC50,[1],3.73 µM (active)
same,outcome,[2],inactive
same,AC50,[3],3.62 µM (active)
same,outcome,[4],inactive
same,AC50,[5],7.06 µM (active)
same,outcome,[6],inactive
same,AC50,[7],7.04 µM (active)
same,AC50,PGR (gene 5241) [8],0.686 µM (active)
same,outcome,PGR (gene 5241) [9],inactive
same,AC50,PGR (gene 5241) [10],0.0421 µM (active)
same,outcome,[11],inactive
same,outcome,[12],inactive
same,AC50,THRB (gene 7068) [13],11.6 µM (active)
same,outcome,THRB (gene 7068) [14],inactive
same,AC50,[15],14.3 µM (active)
same,outcome,[16],inactive
N#CSCc1ccccc1,AC50,[1],80.2 µM (active)
same,outcome,[2],inactive
same,AC50,[3],30.7 µM (active)
same,outcome,[4],inactive
same,outcome,[5],inactive
same,outcome,[7],inactive
CNC(C)CC1CCCCC1 (stereo not given),outcome,[1],inactive
same,outcome,[2],inactive
same,outcome,[3],inactive
same,outcome,[4],inactive
same,outcome,[5],inactive
CNC(=O)Oc1c(C(C)(C)C)cc(C)cc1C(C)(C)C,outcome,[1],inactive
same,outcome,[2],inactive
N[C@@H](Cc1ccc(N(CCCl)CCCl)cc1)C(=O)O,AC50,[1],26.6 µM (active) and 25.6 µM (active)
same,outcome,[2],inactive
same,AC50,[3],20.2 µM (active) and 24.6 µM (active)
same,outcome,[4],inactive
same,AC50,[5],32.6 µM (active) and 29.2 µM (active)
same,outcome,[6],inactive
same,AC50,[7],22.7 µM (active) and 30.4 µM (active)
CC1N=C(N)OC1c1ccccc1 (stereo not given),outcome,[1],inactive
same,outcome,[2],inactive
same,outcome,[3],inactive
same,AC50,[4],26 µM (active)
same,outcome,[6],inactive
same,outcome,[7],inactive
Cl/C=C\Cl,outcome,[1],inactive
Cc1cc(Cl)ccc1N=CN(C)C,outcome,[1],inactive
same,outcome,[2],inactive
same,outcome,[3],inactive
same,outcome,[4],inactive
same,outcome,[5],inactive
same,outcome,[6],inactive
same,outcome,[7],inactive
